The values that follow come from PubChem BioAssay (Tox21).

Test [1] can be described thus: qHTS assay to identify small molecule agonists of the constitutive androstane receptor (CAR) signaling pathway - cell viability counter screen (AID 1224836). Also: nearly all actives have a fitted effect of over 45% in size. Also: potency is read from the fitted curve at half-maximal effect. In a few lines: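 HepG2 cells stably carrying hCAR and a CYP2B6-2.2kb reporter were plated 4 h, then given compounds at 15 concentrations plus PK11195 (final 0.75 uM). After 23 h at 37 C, viability was read by CellTiter-Fluor fluorescence.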
In general terms: Quantitative high-throughput screening tests each substance at several concentrations.

Test [2] in a line: qHTS assay to identify small molecule antagonists of the constitutive androstane receptor (CAR) signaling pathway - cell viability counter screen (AID 1224837). Also: nearly all actives have a fitted effect of over 45% in size. Also: potency is read from the fitted curve at half-maximal effect. An outline of the steps:
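HepG2 cells stably expressing hCAR and a CYP2B6-2.2kb reporter were plated and pre-incubated 4 hr at 37 C/5% CO2, then given compounds at 15 concentrations plus 50 nM CITCO (final). After 23 hr, viability was read by CellTiter-Fluor fluorescence.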

Test [3] can be described thus: qHTS assay to identify small molecule antagonists of the estrogen related receptor signaling pathway with the pleiotropic PPARgamma coactivator (PGC) from Tox21 10K library - cell viability counter screen (AID 1224840; active = well fitted cell-killing curve with a large enough effect in the repeat runs, not every such curve was filed as active; also: nearly all actives have a fitted effect of over 40% in size; also: potency is read from the fitted curve at half-maximal effect). An outline of the steps: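 PGC/ERR cells were seeded at 2,000 cells/well and left 6 hours at 37 C/5% CO2 before pin-tool addition of compounds in DMSO. After 17.5 hours at 37 C, CellTiter-Fluor was added and fluorescence read 30 minutes later.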

Test [4] in a line: qHTS assay to identify small molecule antagonists of the estrogen related receptor signaling pathway with the pleiotropic PPARgamma coactivator (PGC) from Tox21 10K library (AID 1224841; call rule not given here; also: actives are mostly falling curves and most rising ones were filed inactive; nearly all actives have a fitted effect of over 50% in size; also: potency is read from the fitted curve at half-maximal effect). An outline of the steps:
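PGC/ERR reporter cells were seeded at 2,000 cells/well and held 6 hours at 37 C/5% CO2 before pin-tool addition of compounds in DMSO. After 18 hours at 37 C, One-Glo was added and luminescence read after 30 minutes at room temperature.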

A short description of test [5]: qHTS assay to identify small molecule agonists of the estrogen related receptor signaling pathway with the pleiotropic PPARgamma coactivator (PGC) from Tox21 10K library (AID 1224842). Also: nearly all actives have a fitted effect of over 15% in size. In a few lines:
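Luminescence from One-Glo (30 min, room temperature) measured after PGC/ERR cells had 18 h at 37 C with pinned compound (23 nL in DMSO). Cells had been seeded at 2,000 per well and pre-incubated 6 h.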

Test [6] concerns the target Thyrotropin receptor (Homo sapiens) (UniProt P16473). Put plainly: qHTS assay to identify small molecule agonists of the thyroid stimulating hormone receptor (TSHR) signaling pathway (AID 1224843; calls by dose curve; also: nearly all actives have a fitted effect of over 45% in size). In a few lines:
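HEK293 cells stably bearing the thyrotropin receptor were plated at 800 cells/well and challenged with compound (30 min, RT). Accumulated cAMP was quantified via cAMP-d2 competing for cryptate-tagged antibody.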

Test [7] in a line: qHTS assay to identify small molecule agonists of the hypoxia (HIF-1) signaling pathway - cell viability counter screen (AID 1224844; calls by dose curve; also: nearly all actives have a fitted effect of over 50% in size; also: potency is read from the fitted curve at half-maximal effect). In a few lines:
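HRE-bla ME-180 cells in medium with 0.5% dialyzed FBS were preincubated 5 hrs at 37C, exposed to compounds for 17 hrs, then viability was read as CellTiter-Glo luminescence after 30 min at room temperature, in the reporter wells.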

Test [8] deals with Luciferin 4-monooxygenase (Photinus pyralis) (UniProt P08659). The test can be described thus: qHTS assay to identify small molecule inhibitors of firefly luciferase (AID 1224835). Also: nearly all actives have a fitted effect of over 25% in size. Also: potency is read from the fitted curve at half-maximal effect. An outline of the steps:
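Inhibition of purified Photinus luciferase is measured by luminescence. Substrate levels (D-luciferin, ATP) sit at their KM values. Each compound is tested in a concentration series.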

In test [9] the target is Nuclear receptor subfamily 1 group I member 3 (Homo sapiens) (UniProt Q14994). Put plainly: qHTS assay to identify small molecule antagonists of the constitutive androstane receptor (CAR) signaling pathway (AID 1224838). Also: nearly all actives have a fitted effect of over 40% in size. Also: potency is read from the fitted curve at half-maximal effect. An outline of the steps: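 HepG2 cells stably co-transfected with hCAR and a CYP2B6-2.2kb luciferase reporter were seeded 4 h before compound addition at 15 concentrations. Cells were stimulated with 50 nM CITCO (final) for 24 h at 37 C; luciferase luminescence was then read.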

The target is the same in test [10]. The test can be described thus: qHTS assay to identify small molecule agonists of the constitutive androstane receptor (CAR) signaling pathway (AID 1224839). Also: nearly all actives have a fitted effect of over 15% in size. Also: potency is read from the fitted curve at half-maximal effect. An outline of the steps: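 HepG2 cells stably expressing hCAR and a CYP2B6-2.2kb luciferase reporter were treated with compounds at 15 concentrations plus 0.75 uM PK11195 (final) for 24 h at 37 C; luminescence was read after ONE-Glo addition.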

Where “and” joins values, the source holds several entries; their conditions need not be identical. Equal values may be shown once. Records with an inconclusive call do not appear. The source holds several records for some structures; these can differ, active in one and inactive in another. Calls of active or inactive are those of the source. Unless noted, calls follow the shape of the dose curve; as a rule, active = well fitted curve in the direction sought with a large enough effect in the repeat runs; inconclusive = weak or mixed curves; inactive = no such curve, though single readings can be large; an effect the other way counts as inactive or inconclusive.
% is scaled to controls: 0 for no effect and ±100 for the full control effect.

Chain of Nuclear receptor subfamily 1 group I member 3 (Homo sapiens) (Q14994 whole entry, looked up): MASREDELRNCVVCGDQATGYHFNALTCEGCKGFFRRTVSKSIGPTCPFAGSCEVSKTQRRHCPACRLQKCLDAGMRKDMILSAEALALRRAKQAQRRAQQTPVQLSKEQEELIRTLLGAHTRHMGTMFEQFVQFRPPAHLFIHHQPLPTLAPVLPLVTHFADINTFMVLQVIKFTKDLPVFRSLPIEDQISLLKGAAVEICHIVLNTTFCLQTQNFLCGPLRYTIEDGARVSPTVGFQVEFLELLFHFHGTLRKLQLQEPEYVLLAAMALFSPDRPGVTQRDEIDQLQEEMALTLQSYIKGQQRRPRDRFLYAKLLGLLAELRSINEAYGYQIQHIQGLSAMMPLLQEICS
Chain of Luciferin 4-monooxygenase (Photinus pyralis) (P08659 whole entry, looked up): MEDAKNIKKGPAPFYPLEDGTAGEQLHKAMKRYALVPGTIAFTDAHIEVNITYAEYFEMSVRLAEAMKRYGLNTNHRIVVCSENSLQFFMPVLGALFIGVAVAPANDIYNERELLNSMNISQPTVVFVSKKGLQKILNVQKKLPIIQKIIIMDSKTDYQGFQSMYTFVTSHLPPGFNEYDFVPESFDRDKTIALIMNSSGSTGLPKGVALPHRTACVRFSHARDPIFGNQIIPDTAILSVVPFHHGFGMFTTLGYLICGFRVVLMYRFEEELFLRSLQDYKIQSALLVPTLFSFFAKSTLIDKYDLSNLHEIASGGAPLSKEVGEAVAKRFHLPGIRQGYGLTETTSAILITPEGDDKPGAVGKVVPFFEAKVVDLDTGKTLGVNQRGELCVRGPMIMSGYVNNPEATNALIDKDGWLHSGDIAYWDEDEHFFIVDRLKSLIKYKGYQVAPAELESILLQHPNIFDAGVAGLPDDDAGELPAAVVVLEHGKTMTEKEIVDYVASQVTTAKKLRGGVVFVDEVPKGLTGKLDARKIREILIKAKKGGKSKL
Chain of Thyrotropin receptor (Homo sapiens) (P16473 whole entry, looked up): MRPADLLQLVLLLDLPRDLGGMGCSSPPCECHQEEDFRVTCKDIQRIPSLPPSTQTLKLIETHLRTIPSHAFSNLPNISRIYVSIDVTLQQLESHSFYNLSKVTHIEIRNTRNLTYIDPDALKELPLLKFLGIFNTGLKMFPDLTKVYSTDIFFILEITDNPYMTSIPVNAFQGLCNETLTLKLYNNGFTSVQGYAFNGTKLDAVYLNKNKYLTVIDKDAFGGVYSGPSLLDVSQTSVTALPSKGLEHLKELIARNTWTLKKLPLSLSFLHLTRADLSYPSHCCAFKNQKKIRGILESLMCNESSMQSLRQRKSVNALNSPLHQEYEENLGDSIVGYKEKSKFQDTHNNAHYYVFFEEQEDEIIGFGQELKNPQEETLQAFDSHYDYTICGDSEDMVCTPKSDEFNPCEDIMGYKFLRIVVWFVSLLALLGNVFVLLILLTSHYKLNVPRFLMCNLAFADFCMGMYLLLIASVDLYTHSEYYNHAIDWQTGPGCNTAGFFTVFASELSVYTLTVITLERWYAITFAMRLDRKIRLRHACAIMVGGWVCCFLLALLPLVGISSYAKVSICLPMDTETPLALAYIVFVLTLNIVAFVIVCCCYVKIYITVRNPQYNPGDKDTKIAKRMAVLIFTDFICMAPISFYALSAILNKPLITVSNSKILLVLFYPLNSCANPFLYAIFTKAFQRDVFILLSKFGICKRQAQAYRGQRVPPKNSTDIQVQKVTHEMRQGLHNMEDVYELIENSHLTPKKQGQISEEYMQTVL

On to `OCCOCCOCCOCCOCCO`, for which the Potency result in [1], in test [2], in test [3], in [4], in test [5] and in [6] was “inactive” in each case. The Potency result in test [7] was “inactive”.
For `CO[Si](CCCNCCN)(OC)OC`, the Potency entry in test [8], in test [1], in test [2], in test [3], in test [6] and in test [7] was “inactive” each time.
In the case of `O=c1n(CCCN2CCN(c3cccc(Cl)c3)CC2)nc2ccccn12`, the Potency entry in test [1], in [2], in test [9], in [10], in test [3] and in test [6] was “inactive” throughout. Also, the Potency entry in test [7] was “inactive”.
`CCOC(=O)CC(=O)OCC`: the Potency entry in test [8], in [1], in test [2], in test [3], in test [6] and in test [7] was “inactive” each time.
For the molecule `COC(=O)CCCCC(=O)OC`, the Potency result in [8], in [1], in test [2], in test [3] and in test [7] was “inactive” in each case.
Take `CN1CCCC1=O`: the Potency entry in test [8], in test [1], in [2], in [3] and in [7] was “inactive” in each case.
On to `OC[C@H]1O[C@@H](Oc2ccc(O)cc2)[C@H](O)[C@@H](O)[C@@H]1O`, for which the Potency entry in [8], in test [1], in [2], in test [3], in [4] and in test [5] was “inactive” in each case. In addition, the Potency entry in test [6] and in test [7] was “inactive” in each case.
As for `Cc1ccncc1`, the Potency entry in [8], in [1], in [2], in test [3], in test [6] and in [7] was “inactive” throughout.
Consider `CC[N+](CC)(CC(=O)Nc1c(C)cccc1C)Cc1ccccc1`, for which the Potency result in [8], in test [1], in [2], in test [3], in test [6] and in [7] was “inactive” in each case.
As for `CC(=O)CC(=O)N(C)C`, the Potency result in [8], in [1], in test [2], in [3], in test [6] and in [7] was “inactive” throughout.
`CC(=O)C(C)C`: the Potency entry in test [8], in test [1], in [2], in test [3] and in [7] was “inactive” each time.
On to `COC(=O)OC`, for which the Potency result in test [1], in test [2], in [9], in test [10], in [3] and in test [4] was “inactive” throughout. Further, the Potency result in test [5], in test [6] and in [7] was “inactive” in each case.
With `Cc1cccc(C)c1[N+](=O)[O-]`, the Potency result in test [8], in [1], in [2], in test [3], in test [6] and in test [7] was “inactive” in each case.
As for `c1cnc2c(c1)ccc1cccnc12`, the Potency was 71.7 µM (active) and inactive in [8]; 617 nM (active) and 1.93 µM (active) in [2]; 219 nM (active) and inactive and 864 nM (active) in test [9]; 2.76 µM (active) and 2.73 µM (active) in [3]; 777 nM (active) and 969 nM (active) and 1.72 µM (active) in test [4]. Further, the Potency result in test [10], in [5], in test [6] and in test [7] was “inactive” in each case.
Regarding `C[n+]1ccn(CCO)c1`, the Potency result in test [8], in test [1], in test [2], in test [3], in test [4] and in test [5] was “inactive” throughout. In test [7], the Potency entry is “inactive”.
Regarding `O=C(Cl)c1ccc(C(=O)Cl)cc1`, the Potency result in test [1], in test [2], in test [9], in test [10], in test [3] and in test [6] was “inactive” each time. Moreover, in test [7], the Potency result is “inactive”.
As to `CCn1cc(C(=O)O)c(=O)c2cc3c(cc21)OCO3`, the Potency entry in [8], in test [1], in [2], in test [3], in test [6] and in test [7] was “inactive” each time.
For `CC(CN1c2ccccc2Sc2ccccc21)N(C)C` (stereo not drawn), the Potency entry in test [8], in [9], in test [10], in test [4], in test [5] and in [6] was “inactive” throughout. Besides, the Potency is 54.5 µM (active) in [1] and 39.3 µM (active) in test [7].
Turning to `C=C1C[C@]23C[C@@]1(O)CC[C@H]2[C@@]12C=C[C@H](O)[C@@](C)(C(=O)O1)[C@H]2[C@@H]3C(=O)O`, the Potency entry in test [8], in test [3], in [4], in [5], in test [6] and in test [7] was “inactive” each time.
Consider `CCN(CC)CCNC(=O)c1ccc(N)cc1`, for which the Potency entry in test [8], in test [1], in test [2], in test [3], in test [6] and in test [7] was “inactive” throughout.
On to `CC1=CC(=O)CC(C)(C)C1`, for which the Potency was 36.6 µM (active) and inactive in [8]; 28.1 µM (active) and inactive in test [3]; 4.49 µM (active) and inactive in [7]. The Potency entry in test [4], in test [5] and in [6] was “inactive” throughout.
In the case of `NCCNCCNCCN`, the Potency result in [1], in test [2], in [9], in test [10], in test [3] and in [6] was “inactive” in each case. In addition, in [7], the Potency entry was “inactive”.
Consider `CC1(C)C(=O)N(Cl)C(=O)N1Cl`, for which the Potency result in test [8], in [1], in test [2], in test [3], in test [6] and in test [7] was “inactive” each time.
Turning to `CC(=O)OC[C@H]1O[C@@](COC(C)=O)(O[C@H]2O[C@H](COC(C)=O)[C@@H](OC(C)=O)[C@H](OC(C)=O)[C@H]2OC(C)=O)[C@@H](OC(C)=O)[C@@H]1OC(C)=O`, the Potency entry in [8], in test [1], in test [2], in test [3], in [6] and in test [7] was “inactive” in each case.
Turning to `O=C(NCC1CCCCN1)c1cc(OCC(F)(F)F)ccc1OCC(F)(F)F` (stereo not drawn), the Potency entry in [1], in test [2], in test [9], in [3], in [6] and in test [7] was “inactive” each time.
As to `Cc1nnc(NS(=O)(=O)c2ccc(N)cc2)s1`, the Potency result in test [8], in test [1], in test [2], in test [3], in test [6] and in test [7] was “inactive” each time.
Regarding `C=C(C)CC(C)(C)C`, the Potency result in test [8], in [1], in [2], in [3], in [6] and in test [7] was “inactive” each time.
For the molecule `COc1ccc([C@@H]2CC(=O)c3c(O)cc(O[C@@H]4O[C@H](CO[C@@H]5O[C@@H](C)[C@H](O)[C@@H](O)[C@H]5O)[C@@H](O)[C@H](O)[C@H]4O)cc3O2)cc1OC`, the Potency result in [1], in test [2], in test [9], in test [10], in test [3] and in [6] was “inactive” each time. The Potency entry in test [7] was “inactive”.
For the molecule `O=c1c(O)c(-c2ccc(O)c(O)c2)oc2cc(O)cc(O)c12`, the Potency in test [8] is 35.9 µM (active) [middle of 4 runs]; in [10] it was 54.5 µM (active) and inactive; in test [3] it was “inactive and 24.3 µM (active)”. Besides, the Potency result in test [1], in [9], in test [6] and in [7] was “inactive” in each case.
Take `Cc1cc(CC(=O)O)n(C)c1C(=O)c1ccc(Cl)cc1`: the Potency result in [8], in test [1], in [2], in test [3], in test [6] and in test [7] was “inactive” in each case.
Turning to `NC1CCCCC1N` (stereo not drawn), the Potency result in test [1], in test [2], in test [9], in [10], in test [3] and in test [4] was “inactive” each time. Further, the Potency entry in test [5], in test [6] and in [7] was “inactive” throughout.
Take `CCCCC(CC)COC(=O)c1ccc(C(=O)OCC(CC)CCCC)cc1` (stereo not drawn): the Potency result in test [8], in test [1], in test [2], in [3], in [4] and in [5] was “inactive” in each case. Further, the Potency entry in test [7] was “inactive”.
Turning to `CC(C=O)Cc1ccc(C(C)(C)C)cc1` (stereo not drawn), the Potency entry in [1], in test [2], in [9], in test [10], in [3] and in test [4] was “inactive” each time. For the same molecule, the Potency entry in [5], in test [6] and in [7] was “inactive” in each case.
On to `C=C(CC(=O)O)C(=O)O`, for which the Potency result in test [8], in [3], in test [6] and in [7] was “inactive” throughout.
